The results in this text go back to PubChem BioAssay AID488969 (Vanderbilt High Throughput Screening Facility, 2010).

Each structure is given as a SMILES string. Over roughly 110,000 compounds, “z-score” has its median near -0.1; the highest 2% begin near 2. This is one part of a sample in which the highest values are shown more often than they occur. Active and inactive are the calls of the source.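 How the source made its calls: active means z-score in the third read window above 3 or below -3; inactive means the rest.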

The target of this assay is Metabotropic glutamate receptor 8 (Rattus norvegicus) (UniProt P70579). In words: rat mGluR8 modulators via GIRK flux, primary screen, cell-based, thallium flux, HTS (AID 488969). Particulars: HEK293 rat mGluR8, GIRK (G protein-gated inwardly rectifying potassium channel) thallium flux, FluoZin2; at 10 µM; stronger effect = higher value; submaximal glutamate (EC20) added with thallium.
Sequence of Metabotropic glutamate receptor 8 (Rattus norvegicus) (P70579 whole entry, looked up): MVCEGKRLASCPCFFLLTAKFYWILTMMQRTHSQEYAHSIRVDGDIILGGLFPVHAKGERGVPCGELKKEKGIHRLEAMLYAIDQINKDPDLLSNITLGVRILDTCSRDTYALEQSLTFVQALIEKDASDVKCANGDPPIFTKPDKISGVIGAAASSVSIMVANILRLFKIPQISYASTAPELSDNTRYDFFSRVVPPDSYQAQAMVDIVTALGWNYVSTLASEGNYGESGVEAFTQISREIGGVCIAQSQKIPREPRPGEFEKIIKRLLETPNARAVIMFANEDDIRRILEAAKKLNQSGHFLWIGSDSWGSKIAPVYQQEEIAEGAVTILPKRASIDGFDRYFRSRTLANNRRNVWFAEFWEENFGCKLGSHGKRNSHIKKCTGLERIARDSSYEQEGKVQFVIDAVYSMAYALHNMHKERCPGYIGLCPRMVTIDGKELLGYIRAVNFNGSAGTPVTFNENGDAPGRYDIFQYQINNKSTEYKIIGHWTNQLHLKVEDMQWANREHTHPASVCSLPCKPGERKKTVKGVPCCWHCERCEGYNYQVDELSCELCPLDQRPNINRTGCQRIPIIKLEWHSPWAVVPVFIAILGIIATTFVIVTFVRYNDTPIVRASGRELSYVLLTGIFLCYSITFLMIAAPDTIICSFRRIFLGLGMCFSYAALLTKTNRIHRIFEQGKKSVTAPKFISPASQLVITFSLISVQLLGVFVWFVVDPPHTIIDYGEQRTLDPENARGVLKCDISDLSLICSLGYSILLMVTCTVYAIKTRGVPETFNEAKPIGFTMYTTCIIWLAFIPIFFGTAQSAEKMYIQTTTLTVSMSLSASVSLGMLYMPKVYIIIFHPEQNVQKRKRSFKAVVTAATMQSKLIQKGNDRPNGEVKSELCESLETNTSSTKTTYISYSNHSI
For the compound `COc1ccc(/C=c2\s/c(=C/C(=O)c3ccc(C)cc3)[nH]c2=O)c(OC)c1`, the z-score was 0.0664.
For `CCC(N1CCOC1=O)S(=O)(=O)c1ccc(C)cc1` (stereo not drawn) the value was -0.148.
For `CCN(CC)CCCN1C(=O)c2oc3ccccc3c(=O)c2C1c1cccc(OC)c1OC` (stereo not drawn) the value was 0.625; for `COC(=O)c1ccc(Cl)c(NC(=O)CN(c2ccc(OC)cc2)S(=O)(=O)c2ccccc2)c1`, -0.285; for `CCOC(=O)C1CCC2(CC1)C(C#N)=C(N)Oc1n[nH]c(C)c12` (stereo not drawn), 0.0849.
For `O=C(CSc1cccc2cccnc12)OCC(=O)c1ccc(Br)cc1` the value was -0.113.
As for `CCOC(=O)c1c(-c2ccc(Cl)cc2)c(C#N)c(=O)n(N)c1N`, the z-score came out at -0.497.
For `CCOC(=O)C1CCCN(C(=O)COc2ccccc2O)C1` (stereo not drawn) the value was 0.0285; for `Fc1ccc(NC(=S)N/N=C/c2cccc(Br)c2)c(F)c1`, 3.61 (active); for `COC(=O)c1ccc(/C=N\N2CCN(Cc3ccc(C)cc3)CC2)cc1`, -0.269.
In the case of `CNC(=O)c1c(N)sc2c1CCCCC2`, the z-score was 0.209.
Under `COc1ccc(/C=N/NC(=O)C(=O)/C=C2\NC3(CCCC3)Cc3ccccc32)cc1` stands 0.0973; under `C1CCC2(CC1)OCC1(CO2)COC2(CCCCC2)OC1`, 3.83 (active).
For `Cc1occc1C(=O)Nc1cccc(C(=O)O)c1` the value was -0.0368; for `COCc1c(C(=O)N2CCN(c3ccc(C(F)(F)F)cn3)CC2)oc2ccccc12`, -0.0186; for `CCCCOc1ccc(Cc2c(Cl)nc(SC)nc2N2CCOCC2)cc1`, 0.0392.
Under `Cc1nn(-c2ccccc2)c(C)c1/C=N/n1c(-c2ccc(Cl)cc2)n[nH]c1=S` stands 0.338; under `O=C(NC(=S)NCC1CCCO1)c1ccc(Cl)cc1Cl` (stereo not drawn), -0.218.
As for `CC(C)(C)Cc1nc(-c2ccc(Cl)cc2)no1`, the z-score is 0.892.
`COCc1nnc(NC(=O)C(C)C)s1`: the z-score was 3.48 (active).
Under `CCN(CC)C(=O)CSc1ncnc2sc(-c3ccccc3)cc12` stands 7.95 (active); under `O=C(CSc1ccc2nnc(-c3cccc(F)c3)n2n1)N1CCCc2ccccc21`, -0.911.
`O=C(COc1ncnc2ccc(Br)cc12)NCc1ccc2c(c1)OCO2` had a z-score of -0.00987.
Under `O=S(=O)(Nc1cccnc1)c1ccc2c(c1)OCCO2` stands -0.833; under `CCC(C)NC(=O)CSc1nc2ccccc2c(=O)n1Cc1ccc(OC)cc1` (stereo not drawn), 3.19 (active); under `COC(=O)Cc1ccc(NC(=O)c2ccc(C(C)(C)C)cc2)cc1`, -0.0938.
In the case of `O=C(NC(=S)Nc1ccc(Oc2ccc(Cl)cc2)cc1)c1ccccc1`, the z-score is 3.94 (active).
Under `N#C/C(=C/c1ccc(OCc2ccccc2)cc1)C(=O)NC1CCCCC1` stands 0.0182.
For `O=C(CN=C1NC(=O)C(c2ccccc2)(c2ccccc2)N1)NCc1ccc(F)cc1` the value was -0.114.
For `COc1ccc(-c2nsc3c(SCC(=O)Nc4cc(C)ccc4C)ncnc23)cc1` the value was 0.00156; for `Cc1cc(N2CCOCC2)nc2ccc(NC(=O)CCC(=O)N3CCCCC3)cc12`, -0.00221; for `Nc1ccc(C2(c3ccc(N)cc3)C(=O)Nc3ccccc32)cc1`, -0.763.
Compound `COc1ccc(NC(=O)N2CC(C)OC(C)C2)cc1OC` (stereo not drawn) came in with a z-score of -0.307.
For `CCCCCn1c(N)c(-c2nc3ccccc3s2)c2c([N+](=O)[O-])nn(CC)c(=O)c21` the value was -0.75; for `Cc1noc(C)c1C(=O)NCCc1ccc(Cl)cc1`, -0.377.
Under `CCOC(=O)CN1NC2(CCC(C(C)(C)C)CC2)NC1=S` (stereo not drawn) stands 2.66.
For `COc1ccc2nc(SCC(=O)Nc3ccc4c(c3)CCC4)[nH]c2c1` the value was 0.226; for `O=c1oc2ccccc2c(N2CCCC2)c1CN1CCCC1`, -0.557; for `Cc1cnc(NC(=O)CSc2ccccc2)s1`, -0.175.
The compound `COC(=O)c1nnn(CC(=O)Nc2cccc(Cl)c2C)c1C(=O)OC` displayed a z-score of -0.193.
With `Cc1ccc(-c2nnc(CSc3nnc(C)s3)o2)cc1`, the z-score is 0.552.
For `COc1cc(NC(=O)c2ccc(COc3ccccc3Br)o2)cc(OC)c1OC` the value was -0.932.
Take `O=S(=O)(NC1CC1)c1ccc(S(=O)(=O)N(Cc2ccccn2)C2CCCC2)cc1`: the z-score is -0.114.
Under `CCN1CCCC1CNc1ncnc2c1[nH]c1ccc(F)cc12` (stereo not drawn) stands 2.55.
For `O=C(NNC(=O)C1CCCO1)c1ccc(F)cc1` (stereo not drawn) the value was -0.154; for `CCNC(=S)SCCOc1ccc(C)cc1`, 0.376.
Under `COc1ccc2occ(C(=O)c3cccs3)c2c1` stands 0.191.
On to `O=C(Cn1[nH]c(=O)c2ccccc2c1=O)NC1CCCCCC1`, for which the z-score amounted to 0.0122.
In the case of `CNC(=S)NNC(=O)c1sccc1C`, the z-score is -0.0354.
Under `CCOC(=O)Cc1csc(NC(=O)c2ccc(Br)s2)n1` stands 1.08.
Under `Clc1ccc(C2=C3CCCCn4c(-c5ccccc5)c[n+](c43)C2)cc1` stands 0.498; under `O=C1C=C(NCc2ccco2)CCC1`, 2.
In the case of `CC1CC(=S)Nc2ccccc2N1Cc1ccccc1` (stereo not drawn), the z-score is 1.32.
Under `CCOc1c(Cl)cc(Cl)cc1CNCCNCCO` stands 0.738; under `Cc1cccc(NC(=O)c2sc(Cl)nc2C)c1C`, 0.181.
For `Cn1nnc(NC(=O)COc2ccc(C3CCCCC3)cc2)n1`, the z-score was 0.85.
Under `CC(=O)c1cc2c(cc1NC(=O)CN1CCCCC1C)OCO2` (stereo not drawn) stands -0.0192; under `Cc1ccc(F)c(NC(=O)C2CCCCC2C(=O)O)c1` (stereo not drawn), 1.59.
Under `CC(c1ccc(Cl)cc1)n1c(-c2ccc3ccccc3n2)n[nH]c1=S` (stereo not drawn) stands 7.23 (active).
In the case of `CNC(=S)N/N=C1\C(=O)c2cccc3cccc1c23`, the z-score was 14.1 (active).
Under `COc1cc(NC(=O)COc2cccc(OC)c2)cc(OC)c1` stands 0.638; under `NC(=O)C1(NC(=O)[C@@H]2CC3(CC(c4cccc(NC(=O)[C@@H]5CCC(=O)N5)c4)=NO3)CN2C(=O)Cc2ccc(C(F)(F)F)cc2)CC1` (stereo partly drawn), -0.279; under `CSc1ncc(Cl)c(C(=O)NCc2ccc3c(c2)OCO3)n1`, 0.575.
Under `COc1ccc(OC)c(NC(=O)CSc2nnc(CNC(=O)c3ccco3)o2)c1` stands -0.27; under `CCCCn1c(-c2csc3ccccc23)n[nH]c1=S`, 2.3; under `COc1cc(-c2cc3nc(C)c(C)c(=O)n3[nH]2)cc(OC)c1OC`, 2.19.
Under `CCOC(=O)c1c(NC=O)sc2c1CCC2` stands -0.85.
The compound `CCNC(=O)C1CC(=O)N(CC)C(=Nc2cc(Cl)c(O)c(Cl)c2)S1` (stereo not drawn) came in with a z-score of 0.28.
